# The list is not random: actives were taken first. Their share in the collection is about 3.3%.
# TLR9-MyD88 block: blocks human TLR9 binding to MyD88. AID 504734. 340,000 tested, 0.21% active. inhibition, % at 4.98 µM. CHO BLA complementation TLR9-MyD88, CCF4 FRET ratio;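 active = inhibition above the mean over all tested compounds plus 3 SD, cut at about 21% in these data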;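 also: 0% = DMSO only wells and 100% = clavulanate BLA inhibitor control wells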
# PRMT1 inh: inhibitors of human PRMT1; Q99873; recombinant PRMT1, activity-based probe fluorescence polarization; inhibition, % at 2.79 µM; 370,000 tested, 1.3% active;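 active = inhibition above about 21% made by adding two undisclosed values, limit read from the data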
# rCAG RNA binder: binds r(CAG) RNA repeats; r(CAG) RNA repeat, TO-PRO-1 dye displacement fluorescence; inhibition, % at 3 µM; 370,000 tested, 1.3% active; AID 651821;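 active = inhibition above the plate cutoff, the mean of all test compounds on that plate plus 3 SD, cut at about 35% in these data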;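 also: 0% = DMSO alone and 100% = 100 µM mitoxantrone as full dye displacement; higher means more dye released from RNA so lower well fluorescence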
# ABHD5-PLIN5 inh: ABHD5-PLIN5 protein interaction inhibition | Split G. princeps luciferase complementation, luminescence, 4 h | Q00G26+Q8WTS1 | 360,000 tested, 0.78% active | inhibition, % at 4 µM;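 active = inhibition above the mean inhibition across every tested compound plus 3 SD, cut at about 22% in these data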;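 also: 0% = DMSO only wells and the 100% control is not disclosed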
# TLR4 MyD88 comp: inhibitors of human TLR4-MyD88 binding | O00206+Q99836 | HeLa CL3-4 TLR4/MyD88 BLA complementation, FRET ratio | inhibition, % at 8.4 µM | 200,000 tested, 0.18% active | AID 861; in the data active = inhibition above about 25%;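 also: 0% = vehicle and 100% = reference inhibitor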
# NOD2-RIPK2 inh: NOD2-RIPK2 protein interaction inhibition. AID 624267. O43353. 360,000 tested, 0.38% active. CHO BLA complementation NOD2-RIPK2, CCF4 ratio. inhibition, % at 4.98 µM; in the data active = inhibition above about 21%;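 also: 0% = vehicle only and 100% = reference blocker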
# rCAG bind conf: r(CAG) RNA repeat binding, confirmation; shares compounds with rCAG RNA binder; TO-PRO-1 dye displacement fluorescence; inhibition, % at 3 µM; 4,300 tested, 70% active;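 active = inhibition above a per-plate cutoff, the mean inhibition of sample wells plus 3 SD, cut at about 35% in these data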;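 also: loss of TO-PRO-1 fluorescence as compound displaces dye from 1x1 AA loop RNA; 0% = DMSO only wells and 100% = 100 µM mitoxantrone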
# DNA CAG counter: disrupts DNA CAG TO-PRO-1 complex, flagging rCAG hits; shares compounds with rCAG RNA binder; d(CAG) DNA oligo TO-PRO-1 dye displacement, fluorescence; inhibition, % at 3 µM; 4,300 tested, 94% active; AID 652068;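 active = inhibition above its plate's cutoff, the mean test-well inhibition plus 3 SD, cut at about 4.8% in these data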;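 also: 0% = DNA dye mix with DMSO and 100% = 100 µM mitoxantrone; hits displace the dye from DNA and so lower well fluorescence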
# * = called active by the depositor; . = not tested or not shown.
SMILES,TLR9-MyD88 block,PRMT1 inh,rCAG RNA binder,ABHD5-PLIN5 inh,TLR4 MyD88 comp,NOD2-RIPK2 inh,rCAG bind conf,DNA CAG counter
Cc1nc(-c2ccc(S(=O)(=O)Nc3ccc(Br)cc3Cl)s2)cs1,0.4,1.4,74.2*,-1.1,.,0.1,65.5*,26.6*
Oc1ccc2ccccc2c1/C=C/c1ccc2c(Br)cc(Br)c(O)c2n1,15.3,-5.4,48.0*,-1.8,.,17.9,50.5*,32.0*
COc1ccc(NC(=O)c2sc3nc(-c4cccnc4)ccc3c2N)cc1OC,-4.2,4.0,-0.8,1.5,.,-14.2,.,.
COc1cccc(CNC(=O)Cn2ccc3cc(S(=O)(=O)N4CCCC4)ccc32)c1,-17.0,-2.2,2.7,-9.2,.,-2.0,.,.
Fc1ccc2c(c1)Sc1ccc(Cl)cc1CC2N1CCN(CCC2OCCO2)CC1 (centres undefined),5.6,1.8,1.4,12.4,.,-0.4,.,.
CC1(c2nnnn2Cc2ccccc2)CSCC(=O)N1Cc1cccs1 (centres undefined),.,0.4,5.4,.,.,.,.,.
COc1ccccc1CNc1ccc2nnc(CCNC(=O)c3ccccc3)n2n1,-1.5,1.4,-3.2,2.4,-3.8,4.7,.,.
Cc1ccc(Sc2ccc(S(=O)(=O)Nc3ccc(CC(=O)O)cc3)cc2)cc1C,-4.6,1.2,51.9*,-17.6,.,0.5,43.7*,13.7*
COc1cc(/C=C(\CC(=O)O)c2nc3ccccc3s2)cc(OC)c1O,-4.7,8.3,13.8,8.2,3.5,-0.8,.,.
CCc1nc2c(OCc3ccc(C(F)(F)F)cc3)cccn2c1N(C=O)Cc1ccc(OC)cc1,.,6.3,2.5,8.4,.,-12.3,.,.
Cc1cccc2c(=O)cc(C)n(Cc3ccccc3)c12,-9.1,-0.6,-0.8,2.9,-3.9,-2.0,.,.
Cc1ccc(NC(=O)CSc2nnc(C)n2-c2ccccc2)cc1,0.6,-0.7,-1.8,-7.0,-11.4,-9.6,.,.
CC(=O)c1cccc(-c2ccnc3c2CC(C(=O)Nc2cccc(C(F)(F)F)c2)O3)c1 (centres undefined),.,-0.1,1.8,-2.4,.,18.5,.,.
C=CCOCCN(CC)CC,0.8,1.0,-1.4,-2.9,.,-7.4,.,.
Cc1cccc(Sc2c(C=O)c3ccccc3n2C)c1,-12.4,-0.9,2.6,1.9,4.1,-6.5,.,.
CCCCCC(=O)Nc1ccc(-c2csc(N)n2)cc1,-11.6,4.4,4.6,1.1,-3.3,-8.6,.,.
Cc1cc(SCC(=O)N(C)C2CCS(=O)(=O)C2)nc2c(C)cccc12 (centres undefined),-4.0,-1.2,-4.4,-1.2,3.3,0.3,.,.
CCOC(=O)/C=c1\s/c(=C\c2ccc(-c3ccccc3)cc2)c(=O)n1CC(=O)NCc1ccc2c(c1)OCO2,-0.6,0.6,9.8,9.4,-6.2,0.4,.,.
Cn1ncc2c(Nc3cccc(Cl)c3)nc(Nc3cccc(Cl)c3)nc21,9.3,-2.1,36.0*,0.4,.,9.0,21.0,7.5*
Cc1cccc(C)c1-n1cccc1/C=C1/C(=N)N2C(=NC1=O)SN=C2S(C)(=O)=O,-0.8,0.0,88.4*,-2.2,-3.3,-12.5,85.1*,59.3*
CCOc1ccc(N2C(=O)CC(SCC(=O)O)C2=O)cc1 (centres undefined),8.7,3.1,2.8,-1.8,0.5,6.5,.,.
CC(=O)c1c(O)c(C)c(O)c2c1OC1=Cc3c(c(C)nn3C)C(=O)C12C (centres undefined),4.5,-1.0,6.1,-1.5,.,0.2,.,.
O=C1C=C(O)c2c(O)cc(O)c(O)c2C1=O,4.4,46.7*,56.2*,5.6,.,7.9,20.5,5.2*
CCOC(=O)c1cccc(-c2cc(C(C)=O)c3n(c2=O)CCC3)c1,.,-1.5,-1.2,.,.,.,.,.
O=[N+]([O-])c1ccc(C=NNc2ccccc2)cc1,15.8,6.2,3.2,8.0,.,5.4,.,.
SMILES,TLR9-MyD88 block,PRMT1 inh,rCAG RNA binder,ABHD5-PLIN5 inh,TLR4 MyD88 comp,NOD2-RIPK2 inh,rCAG bind conf,DNA CAG counter
Cc1ccc(-c2nn(-c3ccccc3)cc2C(=O)Nc2ccc(C(=O)O)cc2)cc1,-5.8,2.1,44.4*,1.8,13.4,3.4,36.9*,8.2*
CCO[C@@H]1OC(C(=O)NCc2ccccc2)=C[C@H](c2ccc(C(F)(F)F)cc2)[C@H]1CCCO,-2.7,0.0,-6.2,3.2,-5.7,2.6,.,.
COc1ccc(NC(=O)c2cccc(S(=O)(=O)NCc3ccccc3)c2)cc1S(N)(=O)=O,-2.8,-0.8,3.8,-5.5,.,1.1,.,.
O=C(O)CN1C(=O)/C(=C\c2cc([N+](=O)[O-])ccc2OCc2ccccc2Cl)SC1=S,-5.2,18.7,86.1*,-12.7,.,-5.1,85.2*,53.5*
O=C(O)c1cccc(NC(=O)c2ccc(Cl)c(S(=O)(=O)N3CCCCCC3)c2)c1,0.0,0.2,34.6*,9.5,-3.2,-2.5,32.4,5.4*
Cc1ccc(/C=C(\CCC(=O)O)c2nc3ccccc3s2)cc1[N+](=O)[O-],-5.1,3.6,49.0*,-11.5,7.3,-12.4,65.5*,24.8*
O=C(Nc1ccc(S(=O)(=O)Nc2nccs2)cc1)c1cccc(N2C(=O)c3ccccc3C2=O)c1,-7.5,5.4,68.9*,0.1,17.8,7.6,58.2*,23.3*
CC(/C=C1\SC(=S)N(NS(=O)(=O)c2ccccc2)C1=O)=C\c1ccccc1,6.9,3.0,73.6*,-5.8,.,-3.1,87.0*,53.8*
Cc1ccc(-n2cccc2/C=C2/C(=N)N3C(=NC2=O)SN=C3S(C)(=O)=O)cc1Cl,7.1,9.0,89.2*,5.1,-0.1,-6.2,91.6*,72.9*
O=C(O)CN1C(=O)/C(=C\c2cc(Br)ccc2OCc2ccc(Cl)cc2)SC1=S,4.2,18.6,87.7*,-1.6,.,15.1,93.9*,73.9*
Cc1cccc(-n2c(O)c(/C=N/NC(=O)c3ccccc3Cl)c3ccccc3c2=O)n1,2.3,-1.0,14.0,11.6,-6.2,19.5,.,.
O=c1nc(Nc2ccccc2)oc2ccccc12,-1.8,-2.5,1.7,-2.7,.,0.7,.,.
Cc1cc(NS(=O)(=O)c2ccc(NC(=O)Cc3ccc(Cl)c(Cl)c3)cc2)no1,-2.8,3.1,49.5*,-6.0,.,5.5,35.2*,8.8*
CC1=NN(c2nc(-c3ccc(C)cc3)cs2)C(=O)C1N=Nc1cccc(O)c1 (centres undefined),-6.4,1.1,36.9*,-0.8,9.7,-9.7,49.0*,22.5*
CCOC(=O)c1cc(C#N)c(SCC(=O)Nc2ccc(C(C)=O)cc2)[nH]c1=O,-4.8,10.7,42.6*,-3.0,.,-4.8,43.6*,10.4*
O=S(=O)(NCCCNS(=O)(=O)c1c(F)cccc1F)c1ccc2c(c1)OCCO2,-7.5,-2.2,-1.7,-12.9,.,-4.1,.,.
O=C(NC1CCN(Cc2ccccc2)C1)c1cccc(S(=O)(=O)N2CCOCC2)c1 (centres undefined),-2.4,-7.3,-3.0,6.7,.,-12.0,.,.
